Source: PubChem BioAssay (National Center for Advancing Translational Sciences (NCATS))
ALDH1A1 block = inhibitors of human aldehyde dehydrogenase 1A1 | Potency, µM (doses to about 75.3 µM), without a hit: top-dose activity, negative = inhibition, most hits filed as inhibitors | 7.3% of 220,000 active | Purified ALDH1A1, NADH fluorescence, propionaldehyde substrate | AID 1030; active = well fitted inhibition curve with a large enough effect, not every such curve was filed as active; inconclusive = small, poorly fitted or top-dose-only effect, or another doubt; inactive = no such curve, though single readings can be large or run the other way;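 also: plate controls were no enzyme wells and a reference inhibitor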
RORgamma inh = ROR gamma (mouse) transcription inhibition; 5.4% of 310,000 active; Drosophila S2 Gal4-RORgamma UAS-luciferase reporter, 20 h; Potency, µM (series often up to 53.6 µM), for the others: at the top dose activity change, negative = inhibition, usual class: inhibitors; P51450; also: nearly all actives have a fitted effect of over 60% in size
Target sequence (P51450 whole entry, looked up, the tested form may be a part): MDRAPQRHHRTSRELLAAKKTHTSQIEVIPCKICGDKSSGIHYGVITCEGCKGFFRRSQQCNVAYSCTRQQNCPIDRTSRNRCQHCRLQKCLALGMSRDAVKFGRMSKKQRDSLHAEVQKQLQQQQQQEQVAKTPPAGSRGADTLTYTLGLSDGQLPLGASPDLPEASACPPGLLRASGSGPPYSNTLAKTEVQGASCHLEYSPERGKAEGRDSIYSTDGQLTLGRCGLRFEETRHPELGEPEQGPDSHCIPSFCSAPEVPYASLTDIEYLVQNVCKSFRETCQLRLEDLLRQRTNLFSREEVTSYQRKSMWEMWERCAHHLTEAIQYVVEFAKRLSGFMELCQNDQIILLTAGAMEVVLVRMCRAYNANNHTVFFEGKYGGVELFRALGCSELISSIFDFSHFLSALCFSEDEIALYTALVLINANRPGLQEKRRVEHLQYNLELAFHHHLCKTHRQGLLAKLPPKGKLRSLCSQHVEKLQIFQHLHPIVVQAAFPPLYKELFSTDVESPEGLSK
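A Gal4/UAS one-hybrid system in insect cells: metallothionein-promoter Gal4–ROR gamma fusion plus Photinus luciferase reporter. Copper sulfate 700 uM final, 20 hr ambient incubation, luminescent detection after 10 min with reagent.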
VP16 counter = Gal4-VP16 reporter inhibition counter-screen; 3.5% of 310,000 active; Drosophila S2 Gal4-VP16 UAS-luciferase, luminescence, 20 h; Potency, µM (series often up to 53.6 µM), for the others: at the highest dose activity, negative = inhibition, actives largely listed as inhibitors;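 also: Gal4-VP16 expression switched on by copper sulfate through the metallothionein promoter; nearly all actives have a fitted effect of over 50% in size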
Sfp inh = blocks B. subtilis Sfp PPTase activity. Q9F4F7. Biochemical Sfp PPTase activity, qHTS. Potency, µM, for the others: largest response in the series, negative = inhibition, hits mostly inhibitors. 3.5% of 310,000 active;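 also: the enzyme is Sfp with the accession as filed and its product quenches rhodamine fluorescence; 0% = enzyme reaction without inhibitor and -100% = no enzyme wells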
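After 15 min at room temperature with compound, 15 nM Sfp received 5 uM rhodamine-CoA plus 12.5 uM BHQ-2-ybbR (50 mM Hepes pH 7.6, 10 mM MgCl2). Rate came from the fluorescence difference over 30 min, ex 525/em 598 nm.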
PLK1 PBD block = inhibitors of human PLK1 polo-box domain binding; P53350; AID 720504; Plk1 PBD binding of FITC phosphopeptide, fluorescence polarization; Potency, µM, for the others: max response, negative = inhibition, usual class: inhibitors; 2.8% of 360,000 active; also: series mostly up to about 57 µM; nearly all actives have a fitted effect of over 65% in size
* marks the source's active call; other numbers are inactive results; ? = inconclusive; . = no result given; [ ] = another dose, or the depositor's remark. A selection: hits, their analogues and other compounds. The true share with any hit is near 12%. Unless noted, calls follow the shape of the dose curve; as a rule, active = well fitted curve in the direction sought with a large enough effect; inconclusive = small, poorly fitted or top-dose-only effect, or another doubt; inactive = no such curve, though single readings can be large; an effect the other way counts as inactive or inconclusive. Unless noted, % is scaled to controls: 0 for no effect and ±100 for the full control effect; potency is read from the fitted curve at half-maximal effect.

SMILES	ALDH1A1 block	RORgamma inh	VP16 counter	Sfp inh	PLK1 PBD block
CCN1CCN(CC(=O)Nc2ccc(C(C)=O)cc2)CC1	.	-33.9%	-11.9%	?	-3.7%
CSc1ccc(CNC(=O)C(C)n2nc(C)c3c(C)n(-c4ccccc4)nc3c2=O)cc1 (stereo not drawn)	.	-14.3%	6.1%	4.6%	21.2µM*
Cc1cccc(C(=O)NNC(=O)c2cccc(C)c2)c1	0.5%	20.8%	6.1%	3.0%	-9.2%
Cc1ccc([C@@H]2CC=C(C(=O)O)[C@H](c3ccccc3)N2S(=O)(=O)c2ccccc2C)cc1	.	.	.	.	-14.1%
O=C(c1cccs1)N1C[C@@H](O)[C@H](n2cc(-c3ccc(F)cc3)nn2)C[C@@H]1c1ccccc1	.	.	.	.	-17.7%
OCC1=CC[N+]2(Cc3ccccc3)CCC(O)[C@@H]12 (stereo partly drawn)	7.2%	2.4%	-6.5%	26.6%	.
Cc1ccc(Cc2c(C)nc3nc(SCC(=O)NCc4ccco4)nn3c2C)cc1	-10.2%	22.7%	-0.6%	-37.0%	-7.8%
CSCC[C@@H](CO)NC(=O)[C@H]1O[C@@H](n2ccc(N)nc2=O)[C@H](O)[C@@H]1O	.	.	.	.	3.2%
Cc1ccc(/C=C/C(=O)Nc2sc3c(c2C#N)CCCC3)o1	?	18.6%	-25.8%	39.8µM*	-28.9%
CCc1ccc(NS(=O)(=O)c2ccc3[nH]cc(C(=O)N4CCc5ccccc54)c(=O)c3c2)cc1	14.1µM*	43.6%	9.1%	-8.4%	-3.7%
O=C(c1ccc2c(c1)OCO2)N1CCN(c2ccc(C(F)(F)F)cn2)CC1	?	9.9%[10 µM]	-6.7%	9.1%	-4.3%
CCCC(=O)N1CCC1(C)C(=O)Nc1ccc2c(c1)CCN2C(C)=O (stereo not drawn)	.	.	.	.	0.7%
O=C(O)c1ccc(Nc2c3ccccc3nc3ccccc23)cc1	.	?	20µM*	-2.6%	-0.7%
CCOc1ccc(S(=O)(=O)c2ccc(C)cc2)c2c1no[n+]2[O-]	.	.	.	.	0.1%
OCCCN1CNC(=S)NC1	.	.	.	.	0.0%
COc1ccc(NC(=O)CN2CCN(S(=O)(=O)c3ccc(Br)cc3)CC2)c(OC)c1	.	-7.9%	-2.3%	5.8%	-6.1%
CCN1CCN(C(=O)c2cc(COc3ccc(F)c(F)c3)on2)[C@@H](C)C1=O	.	.	.	.	4.8%
COC(=O)[C@@H]1C[C@H]1[C@@H](N)c1ccccc1	-0.3%	-2.3%	4.0%	14.0%	.
NC1=NCC2c3ccccc3Cc3ccccc3N12 (stereo not drawn)	.	4.4%	1.8%	20.4%	.
O=C(C(=O)N1CCN(c2ccc(F)cc2)CC1)c1cn(CC(=O)N2CCOCC2)c2ccccc12	.	-2.7%	-2.5%	14.4%	-11.1%
CC(/C=C/c1ccccc1)=N/NC(=O)c1nc2nc(C)cc(C)n2n1	?	?	-3.0%	17.2%	-2.6%
O=C1C=C(C#Cc2ccccc2)C[C@@H](c2ccc(F)cc2)C1	.	.	.	.	-20.4%
O=C(c1ccoc1)N1CCCC(N2CCN(c3cccc(Cl)c3)CC2)C1 (stereo not drawn)	.	27.7%	1.5%	10.0%	-5.2%
CCOc1cccc(-c2ccc3nncn3c2)c1	.	.	.	.	-13.0%
Cc1cc(C(=O)NNC(=S)NC(=O)/C=C/c2ccccc2Cl)n[nH]1	?	?	12.6µM*	6.6%	?
SMILES	ALDH1A1 block	RORgamma inh	VP16 counter	Sfp inh	PLK1 PBD block
CC1(C)Cc2c(C#N)c(NCC3CCCO3)nc(-c3ccco3)c2CO1 (stereo not drawn)	?	?	23.0%	7.94µM*	-10.3%
Nc1nc2n(n1)C(c1cccs1)CC(c1ccccc1)N2 (stereo not drawn)	-2.4%	12.6µM*	-18.3%	-17.4%	-7.4%
CCC(=NCc1ccccc1)c1c(C(F)(F)F)[nH]n(-c2nc3ccccc3s2)c1=O	-6.6%	8.91µM*	-16.9%	-18.6%	-10.0%
Cc1cc(O)c2c(c1O)C(=O)c1c(O)cc(C)c(O)c1C2=O	-8.5%	-11.4%	-3.0%	-5.0%	.
O=C(N/N=C/c1sc(N2CCOCC2)nc1-c1ccccc1)c1ccccc1Cl	?	0.0%	-7.0%	-4.2%	?
Oc1ccccc1-c1cc(-c2cccc(F)c2)n[nH]1	6.5%	?	?	3.2%	-4.1%
COc1ccc(SCC(CC(C)C)N2CCN(CCc3ccccc3)CCC2=O)cc1 (stereo not drawn)	.	12.7%	?	?	.
O=C(CCNC(=O)Cn1cnc2ccccc2c1=O)NCCC1=CCCCC1	?	15.5%	2.1%	-7.5%	26.7µM*
Cc1ccc(NC(=O)CSCC(=O)Nc2ncc3c(n2)CC(c2ccco2)CC3=O)cc1 (stereo not drawn)	3.98µM*	2.2%	5.4%	14.1µM*	-17.7%
COc1ccc(OC)c(C2C(C(N)=O)=C(C)Nc3nc(-c4cccc(Cl)c4)nn32)c1 (stereo not drawn)	?	?	17.8µM*	8.3%	-7.2%
CC(C)CCOc1ncnc2c1sc1nc3c(cc12)CSC(C)(C)C3	1.12µM*	35.1%	0.0%	7.7%	?
Cc1cccc2cc(CN(CCCN3CCOCC3)Cc3nnnn3C(C)(C)C)c(=O)[nH]c12	25.1µM*	-1.3%	12.0%	13.3%	-2.9%
CCC(=O)N1CCC(C)(C(=O)Nc2ccc(OC)c(OC)c2)C1 (stereo not drawn)	.	.	.	.	-5.6%
CN[C@H]1[C@@H](O[C@@H]2[C@H](O[C@@H]3[C@@H](O)[C@@H](O)[C@@H](N=C(N)N)[C@@H](O)[C@@H]3N=C(N)N)O[C@H](C)[C@@]2(O)C=O)O[C@@H](CO)[C@@H](O)[C@H]1O	1.0%[20.9 µM]	-14.3%[16.9 µM]	3.8%[17 µM]	-10.5%	.
NC(=O)CC(NC(=O)c1ccc(Br)cc1)c1ccc(NCc2ccc(F)cc2)c([N+](=O)[O-])c1 (stereo not drawn)	.	26.1%	1.5%	-6.3%	5.8%
CCCC(=O)N1CCC1(C)C(=O)Nc1ccc(OC(F)F)cc1 (stereo not drawn)	.	.	.	.	-0.1%
CC(=O)Nc1ccc(C(=O)N2CCCCC2c2cc(C(=O)NCc3ccc(F)cc3)no2)cc1 (stereo not drawn)	.	.	.	.	0.9%
Cc1cccc(C(=O)NC(=S)NNC(=O)COc2c(C)cccc2C)c1	?	12.6µM*	?	-15.2%	-21.2%
COc1cc(/C=N/Nc2nc(=O)[nH]nc2C)ccc1O	.	11.2µM*	-12.6%	56.2µM*	-26.7%
Cc1ccc([N+](=O)[O-])cc1N=Nc1c(-c2ccc([N+](=O)[O-])cc2)[nH]n(C(N)=S)c1=O	11.2µM*	0.316µM*	-10.9%	?	?
CCOC(=O)C1CCCN(C(=O)CSc2ccc(NC(C)=O)cc2)C1 (stereo not drawn)	-13.3%	8.1%	11.4%	6.4%	21.2µM*
CCc1ccc(Oc2coc3cc(OCC(=O)Nc4cc(C)ccc4C)ccc3c2=O)cc1	.	25.1µM*	7.94µM*	11.1%	-7.3%
CCCCC(C)/C=C(C)/C=C(\C)C(=O)NC1=CC(O)(/C=C/C=C/C=C/C(=O)NC2=C(O)CCC2=O)C2OC2C1=O (stereo not drawn)	.	0.562µM*	1.26µM*	?	.
COc1ccccc1CN1CC[C@@]2(CCCN(C(=O)c3cc(C(F)(F)F)cc(C(F)(F)F)c3)C2)C1	?	-1.3%	9.0%	-4.6%	.
Cc1ccc(C(=O)Nc2ccccc2C(=O)Nc2ccccn2)cc1Cl	.	?	15.8µM*	3.0%	-19.7%
O=c1c(-c2ccccc2)nc2cnc(N3CCNCC3)nc2n1-c1ccccc1	?	2.2%	-18.6%	-7.6%	.
